Data as given in PubChem BioAssay (NCATS).
Results filed as inconclusive are left out. Calls of active or inactive are those of the source. Unless noted, calls follow the shape of the dose curve; as a rule, active = well fitted curve in the direction sought with a large enough effect; inconclusive = small, poorly fitted or top-dose-only effect, or another doubt; inactive = no such curve, though single readings can be large; an effect the other way counts as inactive or inconclusive.

experiment: S16 Schwann cell viability assay (CellTiter-Glo assay) (AID 624031); conditions: S16 rat Schwann cells viability, 24 h; series mostly up to 57.5 µM; activity change, negative = cytotoxicity: at the top concentration;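 also: native untransfected S16 rat Schwann cells; cellular ATP luminescence as a viability measure; plate controls were DMSO-treated cells for no effect and cell-free wells for full effect; nearly all actives have a fitted effect of over 70% in size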
How it was run: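 Parental S16 cells, 24 h compound, 37 °C. ATP-luminescence viability; DMSO = 0% activity, empty wells as reference; curves classified by fit quality and efficacy.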

SMILES | activity change, negative = cytotoxicity | Potency
CCCCCCCCCCCC(=O)[O][Sn]([CH2]CCC)([CH2]CCC)[O]C(=O)CCCCCCCCCCC | -16.2% (inactive) | 
C=CCN1C(=O)C(CC(C)C)NC1=S (stereo unspecified) |  | inactive
CCCSc1ccc2nc(NC(=O)OC)[nH]c2c1 | -29.8% [at 25.7 µM] (inactive) | 
C#C[C@]1(O)CC[C@H]2[C@@H]3CCc4cc(O)ccc4[C@H]3CC[C@@]21C | -26.1% (inactive) | 
CC1OC1P(=O)(O)O (stereo unspecified) | -22.5% (inactive) | 
CC(=O)[C@]1(O)Cc2c(O)c3c(c(O)c2[C@@H](O[C@H]2C[C@H](N)[C@H](O)[C@H](C)O2)C1)C(=O)c1c(O)cccc1C3=O | -6.73% (inactive) | 
O=C(O)[C@H](O)[C@@H](O)[C@H](O)[C@H](O)CO | 2.95% (inactive) | 
CCCCCCOc1ccccc1C(N)=O | 3.71% (inactive) | 
CN1CCN(c2cc3c(nn2)Oc2ccccc2N3C)CC1 | 5.06% (inactive) | 
Clc1ccccc1-c1nc(-c2ccncc2)no1 | -2.96% (inactive) | 
CN1[C@@H](CC(=O)c2ccccc2)CCC[C@H]1C[C@H](O)c1ccccc1 | -15.1% (inactive) | 
C=CC(N)CCC(=O)O (stereo unspecified) | 7.98% (inactive) | 
CCCOC(=O)c1ccc(O)cc1 | 9.45% (inactive) | 
COc1cc(/C=C/C(=O)N2CCN(CC(=O)N3CCCC3)CC2)cc(OC)c1OC | -7.57% (inactive) | 
COc1cc2c3cc1Oc1cc(ccc1O)C[C@@H]1c4c(cc(OC)c(O)c4Oc4ccc(cc4)C[C@@H]3N(C)CC2)CC[N+]1(C)C | -7.89% (inactive) | 
Cc1ccc(C(=O)c2ccc(CC(=O)O)n2C)cc1 | -13% [at 25.7 µM] (inactive) | 
NC(=O)C(c1ccccc1)(c1ccccc1)[C@@H]1CCN(CCc2ccc3c(c2)CCO3)C1 | -27.5% (inactive) | 
O=C1CN(/N=C/c2ccc(-c3ccc([N+](=O)[O-])cc3)o2)C(=O)N1 | -0.451% (inactive) | 
O=C(Nc1ccc(C(=O)O)c(O)c1)c1ccccc1 | -2.36% (inactive) | 
Cc1ccc(O)c(-n2nc3ccccc3n2)c1 | 0.772% (inactive) | 
O=C(CCN1CCN(CCO)CC1)N1c2ccccc2Sc2ccc(C(F)(F)F)cc21 | -39.7% (inactive) | 

experiment: S16 Schwann cell PMP22 intronic element firefly luciferase assay (AID 624032); conditions: S16 rat Schwann cells, PMP22 element FLuc, 24 h; series mostly up to 57.5 µM; activity change, negative = inhibition: at the top concentration; also: nearly all actives have a fitted effect of over 30% in size; also: potency is read from the fitted curve at half-maximal effect;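 as to activity change, negative = inhibition: plate controls were DMSO for no effect and PTC124 positive control mean for full effect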
How it was run: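 Rat S16 Schwann cells stably carrying a PMP22 intronic element-driven Fluc reporter were seeded overnight, then exposed to compounds for 24 h at 37 °C. Luminescence was normalized to PTC124 (positive control) and DMSO (0% activity).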

SMILES | activity change, negative = inhibition | Potency
c1ccc2sc(SN3CCOCC3)nc2c1 | 43.2% (inactive) | 
CCCCCCCCCCCC(=O)[O][Sn]([CH2]CCC)([CH2]CCC)[O]C(=O)CCCCCCCCCCC |  | 9.07 µM (active)
Nc1c(CC(=O)O)cccc1C(=O)c1ccc(Br)cc1 | -2.3% (inactive) | 
C=CCN1C(=O)C(CC(C)C)NC1=S (stereo unspecified) |  | inactive
C#C[C@]1(O)CC[C@H]2[C@@H]3CCc4cc(O)ccc4[C@H]3CC[C@@]21C |  | 12.8 µM (active)
CC1OC1P(=O)(O)O (stereo unspecified) | 5.78% (inactive) | 
Cc1c(Nc2ncccc2C(=O)O)cccc1C(F)(F)F | 2.31% [at 25.7 µM] (inactive) | 
O=c1[nH]c2ccccc2n1CCCN1CCN(C(c2ccccc2)c2ccccc2)CC1 |  | 8.09 µM (active)
Cc1nc2ccccc2n1Cc1ccc(Cl)cc1 | -26.2% (inactive) | 
O=C(O)Cc1ccc(-c2ccccc2)cc1 | -26.1% [at 25.7 µM] (inactive) | 
O=C(O)[C@H](O)[C@@H](O)[C@H](O)[C@H](O)CO | 0.417% (inactive) | 
CCCCCCOc1ccccc1C(N)=O | 41.3% (inactive) | 
COc1ccc(-c2cc(=S)ss2)cc1 | 16.1% (inactive) | 
Clc1ccccc1-c1nc(-c2ccncc2)no1 | 16.8% (inactive) | 
Cc1[nH]cnc1CN1CCc2c(c3ccccc3n2C)C1=O | 14.7% (inactive) | 
CC1(C)C[C@@H]1C(=O)N/C(=C\CCCCSC[C@H](N)C(=O)O)C(=O)O | 8.91% (inactive) | 

SMILES | activity change, negative = inhibition | Potency
CN1[C@@H](CC(=O)c2ccccc2)CCC[C@H]1C[C@H](O)c1ccccc1 | -23.9% (inactive) | 
C=CC(N)CCC(=O)O (stereo unspecified) | -19.4% (inactive) | 
CCCC(=O)OC[C@@H](OC(=O)CCC)[C@@H](OC(=O)CCC)[C@H](Cn1c2nc(=O)[nH]c(=O)c-2nc2cc(C)c(C)cc21)OC(=O)CCC |  | 14.4 µM (active)
CCOc1ccc2nc(S(N)(=O)=O)sc2c1 | 14.5% (inactive) | 
O=C(O)[C@H](CC(=O)N1C[C@H]2CCCC[C@H]2C1)Cc1ccccc1 | -4.65% (inactive) | 
Nc1ccc(C(=O)O)c(O)c1 | -13.7% (inactive) | 
CCCOC(=O)c1ccc(O)cc1 | 11.2% (inactive) | 
CCOC(=O)c1ccccc1O | 4.66% (inactive) | 
COc1cc(/C=C/C(=O)N2CCN(CC(=O)N3CCCC3)CC2)cc(OC)c1OC | -18.7% (inactive) | 
CC(C(=O)O)c1ccc2c(c1)[nH]c1ccc(Cl)cc12 (stereo unspecified) | -14.2% (inactive) | 
COc1cc2c3cc1Oc1cc(ccc1O)C[C@@H]1c4c(cc(OC)c(O)c4Oc4ccc(cc4)C[C@@H]3N(C)CC2)CC[N+]1(C)C | -9.72% (inactive) | 
Cc1ccc(C(=O)c2ccc(CC(=O)O)n2C)cc1 | -15.3% [at 25.7 µM] (inactive) | 
O=C1CN(/N=C/c2ccc(-c3ccc([N+](=O)[O-])cc3)o2)C(=O)N1 | -17.9% (inactive) | 
O=C(Nc1ccc(C(=O)O)c(O)c1)c1ccccc1 | 9.49% (inactive) | 
Cc1ccc(O)c(-n2nc3ccccc3n2)c1 | 201% (inactive) | 

experiment: S16 Schwann cell PMP22 intronic element beta-lactamase assay (AID 624044; calls by dose curve; also: nearly all actives have a fitted effect of over 15% in size; also: potency is read from the fitted curve at half-maximal effect;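 as to ratio activity, negative = inhibition: 0% = DMSO and -100% = potassium clavulanate positive control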); conditions: S16 rat Schwann cells, PMP22 element beta-lactamase FRET, 24 h; series mostly up to 38.3 µM; ratio activity, negative = inhibition: at the top concentration
How it was run: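 Rat S16 Schwann cells with beta-Lac driven by a PMP22 intronic element, compound-treated 24 h at 37 °C. LiveBLAzer FRET B/G read: 460 nm normalized to potassium clavulanate vs DMSO; 535 nm FRET as viability; concentration-effect curves classified.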

SMILES | ratio activity, negative = inhibition | Potency
CCCCCCCCCCCC(=O)[O][Sn]([CH2]CCC)([CH2]CCC)[O]C(=O)CCCCCCCCCCC | 0.979% (inactive) | 
C=CCN1C(=O)C(CC(C)C)NC1=S (stereo unspecified) |  | inactive
C#C[C@]1(O)CC[C@H]2[C@@H]3CCc4cc(O)ccc4[C@H]3CC[C@@]21C | 3% (inactive) | 
CC(=O)[C@]1(O)Cc2c(O)c3c(c(O)c2[C@@H](O[C@H]2C[C@H](N)[C@H](O)[C@H](C)O2)C1)C(=O)c1c(O)cccc1C3=O |  | 0.398 µM (active)
CCCCCCOc1ccccc1C(N)=O | 2.3% (inactive) | 
CN1[C@@H](CC(=O)c2ccccc2)CCC[C@H]1C[C@H](O)c1ccccc1 | -0.885% (inactive) | 
C=CC(N)CCC(=O)O (stereo unspecified) | -0.767% (inactive) | 
CCCOC(=O)c1ccc(O)cc1 | -2.36% (inactive) | 
CCOC(=O)c1ccccc1O | 1.84% (inactive) | 
COc1cc(/C=C/C(=O)N2CCN(CC(=O)N3CCCC3)CC2)cc(OC)c1OC | -3.46% (inactive) | 
O=C1CN(/N=C/c2ccc(-c3ccc([N+](=O)[O-])cc3)o2)C(=O)N1 | -16.6% (inactive) | 
O=C(Nc1ccc(C(=O)O)c(O)c1)c1ccccc1 | 4.94% (inactive) | 
Cc1ccc(O)c(-n2nc3ccccc3n2)c1 | 0.634% (inactive) | 
O=C(CCN1CCN(CCO)CC1)N1c2ccccc2Sc2ccc(C(F)(F)F)cc21 | -2.89% (inactive) | 
